{
  "source": "PubChem BioAssay (NCI)",
  "note": "This is part of a sample that, as a whole, favours compounds with a hit. Of some 79,000 tested, about 15% had one in any assay. The source made the active and inactive calls. Rule as the data show it: active = growth inhibition above about 70%; inactive = the rest.",
  "data": [
    {"assay": "NCI Yeast Anticancer Drug Screen. Data for the cln2 rad14 strain (AID 165);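 also: 0% = growth equal to vehicle treated cultures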", "conditions": "S. cerevisiae cln2 rad14 strain, at 50.0 µM, stronger effect = higher value", "outline": "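cln2 rad14 yeast strain; compound exposure; growth inhibition read vs vehicle controls.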", "values": [
      {"smiles": "COc1ccc(C)c(CN(C)C)c1", "growth inhibition": "5.25% (inactive)"},
      {"smiles": "COc1ccc(Cc2cc(O)c(OC)cc2O)cc1", "growth inhibition": "-22.2% (inactive)"},
      {"smiles": "C=CCN=C1NC(=O)C(CC(=O)Nc2cccc(Cl)c2)S1", "note": "(stereo unspecified)", "growth inhibition": "6.85% (inactive)"},
      {"smiles": "CC(C)(C)NCCCCCO", "growth inhibition": "-8.35% (inactive)"},
      {"smiles": "CC(C)CC(=O)NC(Nc1ccc(S(=O)(=O)Nc2ncccn2)cc1)(C(F)(F)F)C(F)(F)F", "growth inhibition": "20.6% (inactive)"},
      {"smiles": "Oc1ccccc1-c1n[nH]c(=S)n1/N=C/c1ccc(-c2ccc(Br)cc2)o1", "growth inhibition": "-4.35% (inactive)"},
      {"smiles": "NC1=NCC(c2ccccn2)C1c1ccc(F)cc1", "note": "(stereo unspecified)", "growth inhibition": "7.75% (inactive)"},
      {"smiles": "COc1cc(C2=N/C(=C\\c3cc(Cl)cc(Cl)c3O)C(=O)O2)cc(OC)c1OC", "growth inhibition": "-12.6% (inactive)"},
      {"smiles": "COc1ccc(OC)c2c(NCCNCCO)cc(NCCNCCO)nc12", "growth inhibition": "0% (inactive)"},
      {"smiles": "Nn1cnc2nccnc2c1=O", "growth inhibition": "-17.4% (inactive)"},
      {"smiles": "CSc1nc(NC2OCC(O)C(O)C2O)cc(=O)n1C", "note": "(stereo unspecified)", "growth inhibition": "-4.9% (inactive)"}
    ]},
    {"assay": "NCI Yeast Anticancer Drug Screen. Data for the bub3 strain (AID 167)", "conditions": "S. cerevisiae bub3 mutant strain, at 50.0 µM, stronger effect = higher value", "outline": "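Yeast carrying a defined mutation is treated with each compound, and growth is compared with that of vehicle-exposed cells to give inhibition.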", "values": [
      {"smiles": "CN(C)C1=C(c2ccccc2)C(=O)C(c2ccccc2)=C1c1ccccc1", "growth inhibition": "7.05% (inactive)"},
      {"smiles": "COc1ccc(N2C(=O)CC(c3c[nH]c4ccccc34)C2=O)cc1", "note": "(stereo unspecified)", "growth inhibition": "13.8% (inactive)"},
      {"smiles": "BrCCC[n+]1ccc2ccccc2c1-c1nccc2ccccc12", "growth inhibition": "5.05% (inactive)"},
      {"smiles": "CC#CCCCC1(C)CCNC1=S", "note": "(stereo unspecified)", "growth inhibition": "0.8% (inactive)"},
      {"smiles": "Cc1nc([N+](=O)[O-])cn1/C=C/Cn1cc([N+](=O)[O-])nc1C", "growth inhibition": "-25.7% (inactive)"},
      {"smiles": "CCCOC(=O)C(O)Cc1ccccc1", "note": "(stereo unspecified)", "growth inhibition": "-11.1% (inactive)"},
      {"smiles": "Nc1c(N=Nc2ccccc2)cc(S(=O)(=O)O)c2ccccc12", "growth inhibition": "3.2% (inactive)"},
      {"smiles": "CC(C)C1CCC2(C)C(CCC3C4(C)CCCC32OC4)C1", "note": "(stereo unspecified)", "growth inhibition": "48% (inactive)"},
      {"smiles": "FC(F)(Br)C(F)(Cl)Br", "note": "(stereo unspecified)", "growth inhibition": "1.5% (inactive)"},
      {"smiles": "CCN1N=Nc2ccccc2NC1=O", "growth inhibition": "-13.1% (inactive)"},
      {"smiles": "CCCCn1cnc2c(SCCNC(=O)N(C)N=O)ncnc21", "growth inhibition": "3.5% (inactive)"},
      {"smiles": "COc1ccc(N)c(C(O)CCNC(C)=O)c1", "note": "(stereo unspecified)", "growth inhibition": "-43.5% (inactive)"},
      {"smiles": "O=c1[nH]c(=O)c2nc3cc(-c4ccc5nc6[nH]c(=O)[nH]c(=O)c6nc5c4)ccc3nc2[nH]1", "growth inhibition": "2.65% (inactive)"},
      {"smiles": "CCCCN1CSC(=S)N(CCCC)C1", "growth inhibition": "51.4% (inactive)"},
      {"smiles": "CCCCCCC(O)C/C=C/CCCCCC/C(C(=O)OC)=C(/O)C(=O)OCC", "note": "(stereo unspecified)", "growth inhibition": "-6.7% (inactive)"},
      {"smiles": "CC1=C(C)C(=O)OC1", "growth inhibition": "9.85% (inactive)"},
      {"smiles": "Cc1ccccc1NCc1ccccc1", "growth inhibition": "0.35% (inactive)"},
      {"smiles": "CCC[n+]1ccccc1C", "growth inhibition": "7.9% (inactive)"},
      {"smiles": "CNC(=O)c1ccc(/C=C/c2c[nH]c3ccccc23)[n+](C)c1", "growth inhibition": "-2.65% (inactive)"},
      {"smiles": "O=C1C2=C(Nc3ccccc3N2)OC1c1ccccc1Cl", "note": "(stereo unspecified)", "growth inhibition": "-21.8% (inactive)"},
      {"smiles": "CCOC(=O)CNC(=O)C(Cc1ccccc1)NC(=O)c1ccccc1NC(=O)c1ccccc1", "note": "(stereo unspecified)", "growth inhibition": "0.7% (inactive)"},
      {"smiles": "O=C(Nc1ccc(Cl)cc1)c1cccnc1", "growth inhibition": "34.4% (inactive)"},
      {"smiles": "O=C(O)CCC(=O)NNC(=O)CCC(=O)O", "growth inhibition": "14.3% (inactive)"},
      {"smiles": "CN(C)Cc1[nH]c2ccccc2c1Sc1ccccc1", "growth inhibition": "-27.9% (inactive)"},
      {"smiles": "COc1ccc(S(=O)(=O)N/N=C/C(=O)OCOC(=O)C(C)(C)C)cc1", "growth inhibition": "-25.9% (inactive)"},
      {"smiles": "c1ccc(C2=NOCC3(c4ccccc4)OC23)cc1", "note": "(stereo unspecified)", "growth inhibition": "14.2% (inactive)"},
      {"smiles": "CCCCCCCCC(C)C", "growth inhibition": "1.65% (inactive)"},
      {"smiles": "S=c1ncnc2cc3[nH][nH]cc3cc12", "growth inhibition": "-7.95% (inactive)"},
      {"smiles": "O=C(O)c1ccc([C@@H]2C(=O)N(O)[C@@H]3C=CC[C@@H]32)cc1", "growth inhibition": "-14.7% (inactive)"},
      {"smiles": "COc1ccc(C)c(CN(C)C)c1", "growth inhibition": "-1.2% (inactive)"},
      {"smiles": "COc1ccc(Cc2cc(O)c(OC)cc2O)cc1", "growth inhibition": "-3.75% (inactive)"},
      {"smiles": "C=CCN=C1NC(=O)C(CC(=O)Nc2cccc(Cl)c2)S1", "note": "(stereo unspecified)", "growth inhibition": "-36.5% (inactive)"},
      {"smiles": "CC(C)(C)NCCCCCO", "growth inhibition": "-5.7% (inactive)"},
      {"smiles": "CC(C)CC(=O)NC(Nc1ccc(S(=O)(=O)Nc2ncccn2)cc1)(C(F)(F)F)C(F)(F)F", "growth inhibition": "-5.8% (inactive)"},
      {"smiles": "Oc1ccccc1-c1n[nH]c(=S)n1/N=C/c1ccc(-c2ccc(Br)cc2)o1", "growth inhibition": "-20.1% (inactive)"},
      {"smiles": "NC1=NCC(c2ccccn2)C1c1ccc(F)cc1", "note": "(stereo unspecified)", "growth inhibition": "-18.7% (inactive)"},
      {"smiles": "COc1cc(C2=N/C(=C\\c3cc(Cl)cc(Cl)c3O)C(=O)O2)cc(OC)c1OC", "growth inhibition": "-2.9% (inactive)"},
      {"smiles": "COc1ccc(OC)c2c(NCCNCCO)cc(NCCNCCO)nc12", "growth inhibition": "-3.2% (inactive)"},
      {"smiles": "Nn1cnc2nccnc2c1=O", "growth inhibition": "2.4% (inactive)"},
      {"smiles": "CSc1nc(NC2OCC(O)C(O)C2O)cc(=O)n1C", "note": "(stereo unspecified)", "growth inhibition": "-26.9% (inactive)"}
    ]},
    {"assay": "NCI Yeast Anticancer Drug Screen. Data for the mlh1 rad18 strain (AID 175)", "conditions": "S. cerevisiae mlh1 rad18 strain growth inhibition; at 50.0 µM; stronger effect = higher value", "outline": "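Yeast w/ defined DNA-repair lesions; compound exposure; growth vs vehicle controls → % inhibition.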", "values": [
      {"smiles": "CN(C)C1=C(c2ccccc2)C(=O)C(c2ccccc2)=C1c1ccccc1", "growth inhibition": "13.3% (inactive)"},
      {"smiles": "COc1ccc(N2C(=O)CC(c3c[nH]c4ccccc34)C2=O)cc1", "note": "(stereo unspecified)", "growth inhibition": "-22.2% (inactive)"},
      {"smiles": "BrCCC[n+]1ccc2ccccc2c1-c1nccc2ccccc12", "growth inhibition": "49.5% (inactive)"},
      {"smiles": "CC#CCCCC1(C)CCNC1=S", "note": "(stereo unspecified)", "growth inhibition": "24.6% (inactive)"},
      {"smiles": "Cc1nc([N+](=O)[O-])cn1/C=C/Cn1cc([N+](=O)[O-])nc1C", "growth inhibition": "4.8% (inactive)"},
      {"smiles": "CCCOC(=O)C(O)Cc1ccccc1", "note": "(stereo unspecified)", "growth inhibition": "-34.3% (inactive)"},
      {"smiles": "Nc1c(N=Nc2ccccc2)cc(S(=O)(=O)O)c2ccccc12", "growth inhibition": "-2.1% (inactive)"},
      {"smiles": "CC(C)C1CCC2(C)C(CCC3C4(C)CCCC32OC4)C1", "note": "(stereo unspecified)", "growth inhibition": "11.4% (inactive)"},
      {"smiles": "FC(F)(Br)C(F)(Cl)Br", "note": "(stereo unspecified)", "growth inhibition": "24.7% (inactive)"},
      {"smiles": "CCN1N=Nc2ccccc2NC1=O", "growth inhibition": "-25.3% (inactive)"},
      {"smiles": "CCCCn1cnc2c(SCCNC(=O)N(C)N=O)ncnc21", "growth inhibition": "-2.05% (inactive)"},
      {"smiles": "COc1ccc(N)c(C(O)CCNC(C)=O)c1", "note": "(stereo unspecified)", "growth inhibition": "-38.8% (inactive)"},
      {"smiles": "O=c1[nH]c(=O)c2nc3cc(-c4ccc5nc6[nH]c(=O)[nH]c(=O)c6nc5c4)ccc3nc2[nH]1", "growth inhibition": "7% (inactive)"},
      {"smiles": "CCCCN1CSC(=S)N(CCCC)C1", "growth inhibition": "37% (inactive)"},
      {"smiles": "CCCCCCC(O)C/C=C/CCCCCC/C(C(=O)OC)=C(/O)C(=O)OCC", "note": "(stereo unspecified)", "growth inhibition": "1.1% (inactive)"},
      {"smiles": "CC1=C(C)C(=O)OC1", "growth inhibition": "-24.5% (inactive)"},
      {"smiles": "Cc1ccccc1NCc1ccccc1", "growth inhibition": "23.1% (inactive)"},
      {"smiles": "CCC[n+]1ccccc1C", "growth inhibition": "3.65% (inactive)"},
      {"smiles": "CNC(=O)c1ccc(/C=C/c2c[nH]c3ccccc23)[n+](C)c1", "growth inhibition": "-13.3% (inactive)"},
      {"smiles": "O=C1C2=C(Nc3ccccc3N2)OC1c1ccccc1Cl", "note": "(stereo unspecified)", "growth inhibition": "4% (inactive)"},
      {"smiles": "CCOC(=O)CNC(=O)C(Cc1ccccc1)NC(=O)c1ccccc1NC(=O)c1ccccc1", "note": "(stereo unspecified)", "growth inhibition": "22.2% (inactive)"},
      {"smiles": "O=C(Nc1ccc(Cl)cc1)c1cccnc1", "growth inhibition": "15.6% (inactive)"},
      {"smiles": "O=C(O)CCC(=O)NNC(=O)CCC(=O)O", "growth inhibition": "-22.4% (inactive)"},
      {"smiles": "CN(C)Cc1[nH]c2ccccc2c1Sc1ccccc1", "growth inhibition": "30.8% (inactive)"},
      {"smiles": "COc1ccc(S(=O)(=O)N/N=C/C(=O)OCOC(=O)C(C)(C)C)cc1", "growth inhibition": "19.1% (inactive)"},
      {"smiles": "c1ccc(C2=NOCC3(c4ccccc4)OC23)cc1", "note": "(stereo unspecified)", "growth inhibition": "11.3% (inactive)"},
      {"smiles": "CCCCCCCCC(C)C", "growth inhibition": "-2.65% (inactive)"},
      {"smiles": "S=c1ncnc2cc3[nH][nH]cc3cc12", "growth inhibition": "-2.25% (inactive)"},
      {"smiles": "O=C(O)c1ccc([C@@H]2C(=O)N(O)[C@@H]3C=CC[C@@H]32)cc1", "growth inhibition": "8.25% (inactive)"},
      {"smiles": "COc1ccc(C)c(CN(C)C)c1", "growth inhibition": "23.6% (inactive)"},
      {"smiles": "COc1ccc(Cc2cc(O)c(OC)cc2O)cc1", "growth inhibition": "26.8% (inactive)"},
      {"smiles": "C=CCN=C1NC(=O)C(CC(=O)Nc2cccc(Cl)c2)S1", "note": "(stereo unspecified)", "growth inhibition": "-22.4% (inactive)"},
      {"smiles": "CC(C)(C)NCCCCCO", "growth inhibition": "-16.1% (inactive)"},
      {"smiles": "CC(C)CC(=O)NC(Nc1ccc(S(=O)(=O)Nc2ncccn2)cc1)(C(F)(F)F)C(F)(F)F", "growth inhibition": "6.8% (inactive)"},
      {"smiles": "Oc1ccccc1-c1n[nH]c(=S)n1/N=C/c1ccc(-c2ccc(Br)cc2)o1", "growth inhibition": "-42.9% (inactive)"},
      {"smiles": "NC1=NCC(c2ccccn2)C1c1ccc(F)cc1", "note": "(stereo unspecified)", "growth inhibition": "-14% (inactive)"},
      {"smiles": "COc1cc(C2=N/C(=C\\c3cc(Cl)cc(Cl)c3O)C(=O)O2)cc(OC)c1OC", "growth inhibition": "-2.8% (inactive)"},
      {"smiles": "COc1ccc(OC)c2c(NCCNCCO)cc(NCCNCCO)nc12", "growth inhibition": "7.5% (inactive)"},
      {"smiles": "Nn1cnc2nccnc2c1=O", "growth inhibition": "-5.6% (inactive)"},
      {"smiles": "CSc1nc(NC2OCC(O)C(O)C2O)cc(=O)n1C", "note": "(stereo unspecified)", "growth inhibition": "-2.95% (inactive)"}
    ]}
  ]
}
